According to the supplement of paper PMC11732987, “Enantioselective OTUD7B fragment discovery through chemoproteomics screening and high-throughput optimisation” (Communications Chemistry, 2025):

Columns and labels:
Test in all cases: log2 ratio of Biotin-Ahx-Ub-VS probe labelling (fragment/DMSO); higher = less target engagement (more negative = stronger competition), active = hit call of the paper (q ≤ 0.05, log2 ratio ≤ -1)
Details in all cases: compound concentration: 200 uM; treatment time: 3 h
[1] = molecular target: USP34 (UniProt Q70CQ2)
USP34, sequence (Q70CQ2 whole entry, the tested form may be a part): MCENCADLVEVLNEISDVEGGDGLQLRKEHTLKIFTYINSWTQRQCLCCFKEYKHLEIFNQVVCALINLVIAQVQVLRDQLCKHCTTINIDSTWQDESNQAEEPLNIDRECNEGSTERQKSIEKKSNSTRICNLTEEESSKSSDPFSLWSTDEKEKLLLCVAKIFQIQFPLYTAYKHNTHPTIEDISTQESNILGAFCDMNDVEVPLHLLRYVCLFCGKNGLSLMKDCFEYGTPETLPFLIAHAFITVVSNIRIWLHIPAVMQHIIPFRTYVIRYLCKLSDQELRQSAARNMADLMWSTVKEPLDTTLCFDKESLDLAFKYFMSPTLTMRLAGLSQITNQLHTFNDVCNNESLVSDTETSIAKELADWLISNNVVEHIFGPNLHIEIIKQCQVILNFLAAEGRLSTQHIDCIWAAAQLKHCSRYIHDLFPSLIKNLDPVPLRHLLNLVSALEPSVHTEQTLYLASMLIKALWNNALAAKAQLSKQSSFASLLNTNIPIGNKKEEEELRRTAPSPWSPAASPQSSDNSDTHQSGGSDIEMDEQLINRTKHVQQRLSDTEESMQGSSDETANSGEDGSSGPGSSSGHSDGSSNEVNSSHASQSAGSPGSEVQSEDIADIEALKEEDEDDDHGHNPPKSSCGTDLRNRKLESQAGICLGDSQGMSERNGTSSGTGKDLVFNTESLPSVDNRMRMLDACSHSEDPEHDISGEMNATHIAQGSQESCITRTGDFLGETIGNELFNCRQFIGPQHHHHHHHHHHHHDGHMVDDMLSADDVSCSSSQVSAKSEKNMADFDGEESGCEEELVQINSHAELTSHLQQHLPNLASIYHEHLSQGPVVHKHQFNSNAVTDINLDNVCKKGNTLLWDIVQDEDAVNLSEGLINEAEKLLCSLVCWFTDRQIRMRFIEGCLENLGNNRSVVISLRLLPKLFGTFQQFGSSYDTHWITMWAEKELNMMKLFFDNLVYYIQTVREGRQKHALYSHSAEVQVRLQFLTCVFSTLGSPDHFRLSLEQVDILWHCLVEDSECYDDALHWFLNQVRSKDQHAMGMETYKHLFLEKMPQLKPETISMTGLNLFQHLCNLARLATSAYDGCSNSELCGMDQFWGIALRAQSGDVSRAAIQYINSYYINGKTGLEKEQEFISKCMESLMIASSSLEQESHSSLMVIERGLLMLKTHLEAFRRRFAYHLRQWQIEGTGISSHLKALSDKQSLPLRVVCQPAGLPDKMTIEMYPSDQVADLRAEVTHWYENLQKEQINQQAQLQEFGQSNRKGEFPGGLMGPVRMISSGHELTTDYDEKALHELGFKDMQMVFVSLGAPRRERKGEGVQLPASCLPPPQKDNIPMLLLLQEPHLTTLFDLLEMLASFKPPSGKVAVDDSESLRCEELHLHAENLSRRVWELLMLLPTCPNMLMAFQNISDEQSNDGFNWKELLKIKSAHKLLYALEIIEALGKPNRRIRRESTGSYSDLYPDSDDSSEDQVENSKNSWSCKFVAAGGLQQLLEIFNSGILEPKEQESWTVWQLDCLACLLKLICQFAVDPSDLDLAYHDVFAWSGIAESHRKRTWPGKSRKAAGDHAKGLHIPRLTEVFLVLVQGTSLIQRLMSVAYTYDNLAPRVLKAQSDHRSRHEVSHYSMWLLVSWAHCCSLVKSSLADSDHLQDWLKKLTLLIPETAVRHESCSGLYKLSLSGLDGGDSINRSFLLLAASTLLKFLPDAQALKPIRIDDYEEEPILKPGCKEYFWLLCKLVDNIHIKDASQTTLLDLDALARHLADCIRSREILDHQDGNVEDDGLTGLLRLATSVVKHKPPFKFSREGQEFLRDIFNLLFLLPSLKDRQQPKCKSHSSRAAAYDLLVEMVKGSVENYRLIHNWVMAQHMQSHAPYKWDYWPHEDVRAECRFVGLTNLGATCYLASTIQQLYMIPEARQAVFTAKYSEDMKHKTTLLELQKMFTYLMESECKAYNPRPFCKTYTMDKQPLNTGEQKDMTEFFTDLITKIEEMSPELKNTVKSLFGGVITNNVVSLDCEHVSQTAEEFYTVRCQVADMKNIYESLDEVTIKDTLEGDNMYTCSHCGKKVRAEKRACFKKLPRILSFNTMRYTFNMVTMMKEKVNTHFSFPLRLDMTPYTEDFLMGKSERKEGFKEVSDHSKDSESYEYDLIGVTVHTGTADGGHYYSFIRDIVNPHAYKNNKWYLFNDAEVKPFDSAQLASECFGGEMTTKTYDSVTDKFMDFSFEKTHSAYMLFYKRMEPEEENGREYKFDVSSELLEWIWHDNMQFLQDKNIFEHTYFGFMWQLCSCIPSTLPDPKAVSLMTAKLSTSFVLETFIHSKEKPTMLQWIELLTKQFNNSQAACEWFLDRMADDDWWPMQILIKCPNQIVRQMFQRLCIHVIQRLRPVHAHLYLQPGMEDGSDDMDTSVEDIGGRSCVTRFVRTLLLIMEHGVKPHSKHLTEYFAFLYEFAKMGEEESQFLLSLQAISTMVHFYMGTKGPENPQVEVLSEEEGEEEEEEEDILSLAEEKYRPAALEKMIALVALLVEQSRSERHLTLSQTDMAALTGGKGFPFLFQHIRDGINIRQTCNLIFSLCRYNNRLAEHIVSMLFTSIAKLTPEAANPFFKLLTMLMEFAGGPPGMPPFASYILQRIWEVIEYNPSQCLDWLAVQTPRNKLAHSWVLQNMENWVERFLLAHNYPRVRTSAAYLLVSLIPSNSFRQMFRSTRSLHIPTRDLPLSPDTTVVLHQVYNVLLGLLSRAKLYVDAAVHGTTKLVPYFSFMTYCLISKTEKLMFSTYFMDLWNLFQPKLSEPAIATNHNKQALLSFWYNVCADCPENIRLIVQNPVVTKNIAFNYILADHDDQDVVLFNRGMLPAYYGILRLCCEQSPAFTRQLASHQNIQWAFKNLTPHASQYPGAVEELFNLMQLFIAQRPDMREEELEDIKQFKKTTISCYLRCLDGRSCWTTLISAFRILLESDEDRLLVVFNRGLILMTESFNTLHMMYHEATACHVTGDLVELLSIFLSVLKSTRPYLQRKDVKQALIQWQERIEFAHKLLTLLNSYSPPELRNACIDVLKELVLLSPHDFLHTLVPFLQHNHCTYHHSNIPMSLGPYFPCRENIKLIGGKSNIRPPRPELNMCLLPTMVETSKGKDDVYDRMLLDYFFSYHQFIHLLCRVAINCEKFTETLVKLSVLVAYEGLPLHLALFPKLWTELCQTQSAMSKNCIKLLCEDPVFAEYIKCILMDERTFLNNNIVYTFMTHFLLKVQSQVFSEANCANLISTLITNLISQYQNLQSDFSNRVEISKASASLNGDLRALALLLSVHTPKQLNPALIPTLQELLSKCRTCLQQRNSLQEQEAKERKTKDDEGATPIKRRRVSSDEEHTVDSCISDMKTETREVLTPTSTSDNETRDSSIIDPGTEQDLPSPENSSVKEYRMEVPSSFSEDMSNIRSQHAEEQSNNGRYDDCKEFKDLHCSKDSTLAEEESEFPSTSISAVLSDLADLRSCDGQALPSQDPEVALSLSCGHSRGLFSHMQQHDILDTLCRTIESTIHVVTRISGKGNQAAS
Summary of the method: (§1)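 HEK293T lysate in Tris/CHAPS/IGEPAL buffer with protease inhibitors (495 µg per sample) was given fragment at 200 µM or vehicle for 3 h, in triplicate. It then received Biotin-Ahx-Ub-VS at 0.5 µM final for 1 h. Labelled DUBs were NeutrAvidin-enriched, digested with LysC and trypsin, and run by diaPASEF LC-MS/MS. Values are average log2 fragment/vehicle ratios by unpaired t-test on global-median-normalised Spectronaut quantities of proteins with ≥2 unique peptides.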

[2] = molecular target: T1, USP36 (UniProt Q9P275)
T1 sequence (whole entry): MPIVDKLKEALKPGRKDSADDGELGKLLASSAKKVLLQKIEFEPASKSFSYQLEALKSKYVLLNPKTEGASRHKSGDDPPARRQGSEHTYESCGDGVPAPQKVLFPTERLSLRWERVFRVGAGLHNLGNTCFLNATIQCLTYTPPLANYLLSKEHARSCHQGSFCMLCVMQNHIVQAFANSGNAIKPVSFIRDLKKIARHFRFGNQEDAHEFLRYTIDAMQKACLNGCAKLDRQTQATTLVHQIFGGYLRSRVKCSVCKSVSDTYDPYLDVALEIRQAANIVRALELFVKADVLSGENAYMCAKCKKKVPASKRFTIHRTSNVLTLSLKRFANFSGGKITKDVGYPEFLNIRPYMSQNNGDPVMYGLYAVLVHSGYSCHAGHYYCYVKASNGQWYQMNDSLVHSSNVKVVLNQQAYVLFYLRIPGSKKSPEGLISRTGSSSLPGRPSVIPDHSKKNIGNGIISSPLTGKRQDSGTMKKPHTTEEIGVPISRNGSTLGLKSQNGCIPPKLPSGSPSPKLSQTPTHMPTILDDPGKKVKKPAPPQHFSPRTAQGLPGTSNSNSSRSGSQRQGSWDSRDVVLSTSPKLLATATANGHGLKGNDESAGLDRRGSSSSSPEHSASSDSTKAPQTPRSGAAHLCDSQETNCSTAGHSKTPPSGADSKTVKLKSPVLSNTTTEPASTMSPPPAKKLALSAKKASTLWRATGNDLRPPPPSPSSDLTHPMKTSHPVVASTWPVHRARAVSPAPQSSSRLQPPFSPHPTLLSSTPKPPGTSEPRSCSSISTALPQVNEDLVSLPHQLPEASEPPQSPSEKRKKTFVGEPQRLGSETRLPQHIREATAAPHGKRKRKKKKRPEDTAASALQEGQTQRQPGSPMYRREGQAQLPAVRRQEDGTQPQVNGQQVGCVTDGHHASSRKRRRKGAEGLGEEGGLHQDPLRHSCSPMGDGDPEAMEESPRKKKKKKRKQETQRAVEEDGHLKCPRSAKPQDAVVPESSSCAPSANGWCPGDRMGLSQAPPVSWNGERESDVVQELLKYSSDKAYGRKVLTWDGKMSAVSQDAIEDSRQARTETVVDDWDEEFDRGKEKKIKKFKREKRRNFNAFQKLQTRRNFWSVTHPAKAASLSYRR
Summary of the method: as §1

[3] = molecular target: T2, USP38 (UniProt Q8NB14)
T2 sequence (whole entry): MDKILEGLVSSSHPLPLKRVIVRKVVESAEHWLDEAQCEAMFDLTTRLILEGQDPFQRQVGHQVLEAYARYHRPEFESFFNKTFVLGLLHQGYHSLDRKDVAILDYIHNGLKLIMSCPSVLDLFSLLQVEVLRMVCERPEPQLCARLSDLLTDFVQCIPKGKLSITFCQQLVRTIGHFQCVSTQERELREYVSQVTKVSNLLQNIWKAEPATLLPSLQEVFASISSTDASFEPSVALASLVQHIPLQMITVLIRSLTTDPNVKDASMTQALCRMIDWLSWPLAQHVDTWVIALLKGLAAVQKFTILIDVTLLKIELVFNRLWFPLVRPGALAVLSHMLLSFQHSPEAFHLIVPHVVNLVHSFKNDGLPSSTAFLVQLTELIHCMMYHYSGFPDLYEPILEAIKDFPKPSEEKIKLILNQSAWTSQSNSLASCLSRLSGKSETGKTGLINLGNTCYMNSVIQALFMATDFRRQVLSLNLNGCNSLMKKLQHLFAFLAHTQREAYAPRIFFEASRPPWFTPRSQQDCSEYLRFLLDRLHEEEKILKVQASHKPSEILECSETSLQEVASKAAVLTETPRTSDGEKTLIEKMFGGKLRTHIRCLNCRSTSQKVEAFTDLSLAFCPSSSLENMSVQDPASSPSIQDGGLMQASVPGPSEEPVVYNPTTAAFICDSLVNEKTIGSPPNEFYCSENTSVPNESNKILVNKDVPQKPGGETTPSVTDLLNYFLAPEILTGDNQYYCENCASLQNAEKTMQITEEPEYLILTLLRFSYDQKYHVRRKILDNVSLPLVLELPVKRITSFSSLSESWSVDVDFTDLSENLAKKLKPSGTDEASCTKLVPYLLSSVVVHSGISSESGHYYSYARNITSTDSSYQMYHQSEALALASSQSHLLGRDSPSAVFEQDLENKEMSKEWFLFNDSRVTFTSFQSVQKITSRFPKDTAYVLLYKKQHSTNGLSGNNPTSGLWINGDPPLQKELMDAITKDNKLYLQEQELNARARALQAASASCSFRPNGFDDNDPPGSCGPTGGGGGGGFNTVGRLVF
Summary of the method: as §1

[4] = molecular target: T3, USP39 (UniProt Q53GS9)
T3 sequence (whole entry): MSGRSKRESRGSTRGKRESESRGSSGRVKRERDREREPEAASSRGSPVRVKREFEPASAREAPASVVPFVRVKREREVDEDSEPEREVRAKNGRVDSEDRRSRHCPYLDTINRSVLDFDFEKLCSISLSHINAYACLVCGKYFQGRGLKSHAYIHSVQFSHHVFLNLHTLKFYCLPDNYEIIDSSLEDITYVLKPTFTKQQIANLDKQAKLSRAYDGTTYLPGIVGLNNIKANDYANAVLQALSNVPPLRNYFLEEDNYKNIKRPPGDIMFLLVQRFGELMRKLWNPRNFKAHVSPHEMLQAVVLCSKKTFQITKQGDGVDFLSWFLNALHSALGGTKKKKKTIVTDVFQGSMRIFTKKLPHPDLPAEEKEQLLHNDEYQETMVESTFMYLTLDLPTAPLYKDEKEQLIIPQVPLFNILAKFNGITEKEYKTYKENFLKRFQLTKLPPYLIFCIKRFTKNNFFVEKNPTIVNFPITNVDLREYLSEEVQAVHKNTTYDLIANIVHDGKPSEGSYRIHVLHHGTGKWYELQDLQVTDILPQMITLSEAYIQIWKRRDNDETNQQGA
Summary of the method: as §1

[5] = molecular target: T4, USP4 (UniProt Q13107)
T4 sequence (whole entry): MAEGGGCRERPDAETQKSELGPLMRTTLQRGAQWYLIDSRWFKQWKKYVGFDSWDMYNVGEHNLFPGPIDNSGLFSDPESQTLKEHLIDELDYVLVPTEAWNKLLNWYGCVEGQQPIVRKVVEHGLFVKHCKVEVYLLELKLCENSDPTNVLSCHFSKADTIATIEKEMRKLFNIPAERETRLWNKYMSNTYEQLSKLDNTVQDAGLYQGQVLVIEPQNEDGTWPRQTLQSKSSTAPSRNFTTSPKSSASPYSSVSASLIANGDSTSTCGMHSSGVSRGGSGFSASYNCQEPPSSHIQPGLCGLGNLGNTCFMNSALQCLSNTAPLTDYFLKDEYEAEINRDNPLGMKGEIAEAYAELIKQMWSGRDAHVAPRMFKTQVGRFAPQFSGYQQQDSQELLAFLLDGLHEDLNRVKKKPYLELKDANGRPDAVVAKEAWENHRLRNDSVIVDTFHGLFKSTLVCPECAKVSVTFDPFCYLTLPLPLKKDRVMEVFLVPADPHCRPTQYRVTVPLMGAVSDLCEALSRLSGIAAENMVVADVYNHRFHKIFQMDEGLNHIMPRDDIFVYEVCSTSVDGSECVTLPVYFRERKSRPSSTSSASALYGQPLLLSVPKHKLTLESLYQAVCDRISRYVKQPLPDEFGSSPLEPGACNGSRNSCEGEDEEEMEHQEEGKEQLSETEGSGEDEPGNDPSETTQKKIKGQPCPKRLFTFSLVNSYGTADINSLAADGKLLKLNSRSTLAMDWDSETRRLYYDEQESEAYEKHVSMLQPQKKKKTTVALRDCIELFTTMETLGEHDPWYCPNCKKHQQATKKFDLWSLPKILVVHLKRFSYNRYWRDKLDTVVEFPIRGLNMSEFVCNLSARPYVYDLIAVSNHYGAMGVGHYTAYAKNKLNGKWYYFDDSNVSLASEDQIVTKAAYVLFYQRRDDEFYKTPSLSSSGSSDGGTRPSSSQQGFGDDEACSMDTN
Summary of the method: as §1

Measured: log2 ratio of Biotin-Ahx-Ub-VS probe labelling

Cc1cccc(NC(=O)CCl)c1C
inactive: [1] -0.304 | [2] -0.363 | [3] -0.389 | [4] -0.513 | [5] -0.269
